# Results taken from ChEMBL document CHEMBL3988442, “University of Dundee, Small-Polar-MMV Screening Library” (2021).
# In all, about 66,000 compounds went through this assay and about 960 (1.5%) showed an effect of 50% or more. Only a selection was taken, and strong results are over-represented in it overall.
# System: Trypanosoma brucei
# Experiment: Trypanosoma brucei 72 hour study
# Assay type: functional, organism-based
# Parameters: scale not given: in the data most compounds retested in dose-response had high values
smiles,measurement,setting,value
Cl.O=C(NCCn1nc(C2CCNC2)c2cccnc21)C1CCC1 (centres undefined),Percent Effect,"30.3 µM, […]",-2.901%
Cc1cc(C)c2c(N3CCN(C(=O)N(C)C)CC3)ncnc2n1,Percent Effect,"30 µM, 30.03 µM",-10.57%
Cc1nnc(N2CCCC(C(=O)c3cccc(Cl)c3)C2)o1 (centres undefined),Percent Effect,"30 µM, 30.03 µM",-2.386%
O=C(c1cccnc1)C1CCCN(c2nnc(C3CC3)o2)C1 (centres undefined),Percent Effect,"30 µM, 30.03 µM",-35.25%
O=C(c1cccc(Cl)c1)C1CCCN(c2nnc(C3CCC3)o2)C1 (centres undefined),Percent Effect,"30 µM, 30.03 µM",75.84%
NCCn1cc(C(=O)N2CCCCCC2c2ccco2)nn1 (centres undefined),Percent Effect,"30 µM, 30.03 µM",-18.67%
Cn1ncc2ccc(C3CCCN(Cc4cccs4)C3)nc21 (centres undefined),Percent Effect,"30.3 µM, […]",11.55%
Oc1cc(C2CCCCN2Cc2cccs2)nc(-c2ccccn2)n1 (centres undefined),Percent Effect,"30.3 µM, […]",99.61%
Oc1cc(C2CCCCN2Cc2ccsc2)nc(-c2ccncc2)n1 (centres undefined),Percent Effect,"30.3 µM, […]",-12.11%
Oc1cc(-c2nccs2)nc(C2CCN(Cc3cccs3)CC2)n1,Percent Effect,"30.3 µM, […]",-16.93%
Oc1cc(C2CCCN(Cc3cccs3)C2)nc(-c2ccccn2)n1 (centres undefined),Percent Effect,"30.3 µM, […]",100.2%
Oc1cc(C2CCCCN2Cc2cccs2)nc(-c2ccncc2)n1 (centres undefined),Percent Effect,"30.3 µM, […]",-2.917%
O=C(CCn1cc(Cl)cn1)Nc1ccc2c(c1)OCCO2,Percent Effect,"30 µM, 30.03 µM",-17.81%
CN(C)c1ccc(C(=O)N2CCCN(C3CCCCC3)CC2)cn1,Percent Effect,"30.3 µM, […]",-15.89%
Cc1ccc(Cc2cnc(C3CCNCC3)cn2)cc1.Cl,Percent Effect,"30.3 µM, […]",-22.29%
O=S(=O)(NCC(c1ccsc1)N1CCCCCC1)c1cccs1 (centres undefined),Percent Effect,"30 µM, 30.03 µM",-20.18%
Oc1nc(N2CCOCC2)nc2c1CCN(Cc1cccc(F)c1)CC2,Percent Effect,"30.3 µM, […]",-14.28%
Oc1nc(N2CCOCC2)nc2c1CCN(Cc1ccc(F)cc1)CC2,Percent Effect,"30.3 µM, […]",100.3%
Oc1nc(N2CCOCC2)nc2c1CCN(Cc1ccccc1)CC2,Percent Effect,"30.3 µM, […]",-21.1%
CC(C)c1nc(CCN(C)c2nccc(N3CCCC(O)C3)n2)no1 (centres undefined),Percent Effect,"30.3 µM, […]",3.693%
Cc1cc(C(=O)N2CC[C@H]3[C@H]2CCN3S(C)(=O)=O)c(C)o1,Percent Effect,"30.3 µM, […]",-71.76%
Cc1oncc1C(=O)N1CC[C@H]2[C@@H]1CCC(=O)N2CC1CC1,Percent Effect,"30.3 µM, […]",-43.42%
Cc1oncc1C(=O)N1CC[C@H]2[C@H]1CCN2S(C)(=O)=O,Percent Effect,"30.3 µM, […]",97.42%
Cc1cccc(CN2CCC3(CC2)CC(c2cccnc2)C(=O)N3C)n1.O=C(O)C(F)(F)F.O=C(O)C(F)(F)F (centres undefined),Percent Effect,"30.3 µM, […]",-33.95%
COCC(=O)N1CCC2(CC1)COCCN2Cc1ccc(F)cc1.O=C(O)C(F)(F)F,Percent Effect,"30 µM, 30.03 µM",14.27%
Cc1nc(CC2CCN(Cc3ccc(CCC(C)(C)O)cc3)CC2)no1,Percent Effect,"30.3 µM, […]",-0.2557%
Cc1noc2nc(C3CCN(CC4CCCCC4)CC3)cc(C(F)F)c12.Cl,Percent Effect,"30.3 µM, […]",30.15%
CCn1nc(C)c2ccn(CC(=O)NCCCOC)c(=O)c21,Percent Effect,"30 µM, 30.03 µM",9.008%
O=C(O)C(F)(F)F.O=C(c1ccccn1)N1C[C@H]2CCC[C@@]2(COCC2CCOCC2)C1,Percent Effect,"30 µM, 30.03 µM",14.59%
O=C(c1cccs1)N1C[C@H]2CCC[C@@]2(COCC2CCOCC2)C1,Percent Effect,"30 µM, 30.03 µM",13.05%
O=C(c1ccncn1)N1C[C@H]2CCC[C@@]2(COCC2CCOCC2)C1,Percent Effect,"30 µM, 30.03 µM",54.31%
Cc1ccsc1C(=O)N1CCCN(Cc2cscn2)CC1,Percent Effect,10 µM,-20.65%
CN(C)C(=O)[C@H]1CCS(=O)(=O)[C@@H]2CN(c3ncccn3)C[C@H]12,Percent Effect,"30.3 µM, […]",-0.441%
COc1ccnc(N2CCN(C(=O)Cc3ccc(C#N)cc3)CC2)n1,Percent Effect,"30 µM, 30.03 µM",4.593%
Cc1nc(CC(=O)N2CCCN(c3ccc(C#N)cc3)CC2)cs1,Percent Effect,"30 µM, 30.03 µM",7.071%
COc1ccc(CC(=O)N2CCCN(c3ccc(C#N)cc3)CC2)cc1,Percent Effect,"30 µM, 30.03 µM",55.65%
CN1C[C@]2(CC[C@@H](C(=O)N3CCOCC3)CC2)Oc2ccccc2C1=O,Percent Effect,"30.3 µM, […]",-18.99%
CN1CCNC(=O)C12CCN(C(=O)c1ccc3[nH]c(=O)[nH]c3c1)CC2,Percent Effect,"30 µM, 30.03 µM",29.1%
Cc1ccc(C(=O)N2CCC3(CC2)C(=O)NCCN3C)cc1O,Percent Effect,"30 µM, 30.03 µM",-5.883%
Cc1ccc2[nH]c(C(=O)N3CCC4(CC3)C(=O)NCCN4C)nc2c1,Percent Effect,"30 µM, 30.03 µM",74.91%
Cn1cc(C(=O)NCc2cn3c(n2)CN(CC2CCCC2)CC3)cn1.O=C(O)C(F)(F)F.O=C(O)C(F)(F)F,Percent Effect,"30 µM, 30.03 µM",-33.28%
Cc1nc(CO[C@@H]2CN(Cc3cccs3)[C@@H]3COC[C@@H]32)cs1.O=C(O)C(F)(F)F,Percent Effect,"30 µM, 30.03 µM",-14.66%
Cc1cc(S(C)(=O)=O)c(C)c(S(=O)(=O)N2CCCC(C)C2)c1 (centres undefined),Percent Effect,"30 µM, 30.03 µM",0.7387%
O=C(O)C(F)(F)F.O=C1COC2(CCN(CC3CC3)CC2)CN1c1cncnc1,Percent Effect,"30 µM, 30.03 µM",-12.06%
CS(=O)(=O)NCC(=O)NC(Cc1ccccc1)C1CCCC1 (centres undefined),Percent Effect,"30.3 µM, […]",-60.62%
Cc1c(NC(=O)CN(C)S(C)(=O)=O)cccc1OC1CCCC1,Percent Effect,"30 µM, 30.03 µM",-55.36%
CS(=O)(=O)CCC(=O)NC(Cc1ccccc1)C1CC1 (centres undefined),Percent Effect,"30.3 µM, […]",70.04%
CN(CC(=O)NC(Cc1ccccc1)C1CCCC1)S(C)(=O)=O (centres undefined),Percent Effect,"30.3 µM, […]",62.9%
Cc1ccc(CC(NC(=O)CCS(C)(=O)=O)c2ccccn2)cc1 (centres undefined),Percent Effect,"30 µM, 30.03 µM",-49.38%
CS(=O)(=O)CCC(=O)NC1CC(c2ccccc2Cl)C1 (centres undefined),Percent Effect,"30 µM, 30.03 µM",-26.6%
CNc1nc(C)c(C(=O)N2C[C@H]3CC[C@@H]2CN(c2cnccn2)C3)s1,Percent Effect,"30 µM, 30.03 µM",-23.46%
CC1CN(C)CCN1C(=O)c1cnn(-c2cccc(Cl)c2)c1 (centres undefined),Percent Effect,"30.3 µM, […]",-22.44%
same,Percent Effect,"10 mM, 10 mM as filed; unlikely as a test dose",-40.4%
COCC1CC2(CCN(Cc3ccoc3)CC2)CN1C(C)C.O=C(O)C(F)(F)F.O=C(O)C(F)(F)F (centres undefined),Percent Effect,"30 µM, 30.03 µM",26.61%
CCN(CC)C(=O)CN1CCc2nc(C3CCNCC3)nc(NC)c2C1.Cl,Percent Effect,"30.3 µM, […]",-15.23%
CCC(=O)Nc1ccc2c(c1)C1(CCOCC1)CN2CCOC.O=C(O)C(F)(F)F,Percent Effect,"30.3 µM, […]",-49.74%
CN(Cc1ccccc1F)C(=O)Cn1cc(NC(=O)C(C)(C)C)cn1,Percent Effect,"30.3 µM, […]",-0.06216%
CC(C)NC(=O)N1CCN(CC2CC2)CC2(CNC(=O)C2)C1.O=C(O)C(F)(F)F (centres undefined),Percent Effect,"30 µM, 30.03 µM",-4.336%
COc1ccccc1C1(CNCc2ccc(C#N)cc2)CCOCC1,Percent Effect,"30.3 µM, […]",29.93%
COc1ccccc1C1(CNCc2cccc(C#N)c2)CCOCC1,Percent Effect,"30.3 µM, […]",67.18%
COc1ccccc1C1(CNCc2cccc(O)c2)CCOCC1,Percent Effect,"30.3 µM, […]",15.56%
CC(=O)Nc1ccc(Oc2cc(C)nc(C3CCNCC3)c2)cc1.Cl,Percent Effect,"30.3 µM, […]",0.5571%
Cc1cc(Oc2ccc(NC(=O)C3CC3)cc2)cc(C2CCNCC2)n1.Cl,Percent Effect,"30.3 µM, […]",99.81%
CC(=O)Nc1ccc(Oc2cc(C)nc(C3CCCNC3)c2)cc1.Cl (centres undefined),Percent Effect,"30.3 µM, […]",-25.31%
COCC(=O)N1CCC(Nc2ccnc3ccc(Cl)cc23)CC1,Percent Effect,"30.3 µM, […]",-10.12%
CS(=O)(=O)N1CCC(Nc2ccnc3ccc(Cl)cc23)CC1,Percent Effect,"30.3 µM, […]",-667%
NC(=O)CN1CCC(Nc2ccnc3ccc(Cl)cc23)CC1,Percent Effect,"30.3 µM, […]",62.45%
O=C1N(Cc2ccc(F)c(F)c2)CCCC1(O)CNCC1CCCCC1 (centres undefined),Percent Effect,"30 µM, 30.03 µM",-26.1%
CC(NC(=O)CCC(C)(C)C)C(=O)Nc1ccc(-n2cncn2)cc1 (centres undefined),Percent Effect,"30 µM, 30.03 µM",-4.525%
O=C1N(Cc2ccc(F)c(F)c2)CCCC12CCN(C1CCCCC1)C2 (centres undefined),Percent Effect,"30 µM, 30.03 µM",6.711%
O=C1N(Cc2ccc(F)c(F)c2)CCCC12CCN(C1CCCC1)C2 (centres undefined),Percent Effect,"30 µM, 30.03 µM",-86.64%
O=C1N(Cc2ccc(F)c(F)c2)CCCC12CCN(C1CCSCC1)C2 (centres undefined),Percent Effect,"30 µM, 30.03 µM",50.02%
COCCNC(=O)[C@@]12CCO[C@@H]1CCN(Cc1ccc(OC)cc1)C2.O=C(O)C(F)(F)F,Percent Effect,"30 µM, 30.03 µM",7.509%
CS(=O)(=O)c1ccc(CN2C[C@H]3CC[C@@H]2CN(c2ncccn2)C3)cc1,Percent Effect,"30 µM, 30.03 µM",-59.99%
Cc1ccc(C#N)c(N2CCC(c3nccn3CCN(C)C)CC2)n1,Percent Effect,"30 µM, 30.03 µM",57.26%
Cc1ccc(C#N)c(N2CCC(c3nccn3Cc3cscn3)CC2)n1,Percent Effect,"30 µM, 30.03 µM",31.21%
CN(C)CCn1ccnc1C1CCN(c2cc(N)nc(N)n2)CC1,Percent Effect,"30 µM, 30.03 µM",1.166%
O=C1C[C@H]2CC[C@@H](CN1)N2C(=O)CCc1ccc2c(c1)OCO2,Percent Effect,"30.3 µM, […]",6.652%
COc1ccc(C2=CCN(C(=O)C3CCN(C)C(=O)C3)CC2)cc1 (centres undefined),Percent Effect,"30 µM, 30.03 µM",57.6%
Cc1ccc(C2=CCN(C(=O)C3CCN(C)C(=O)C3)CC2)cc1 (centres undefined),Percent Effect,"30.3 µM, […]",-12.11%
COc1ccc(C2=CCN(C(=O)C3CCC3)CC2)cc1,Percent Effect,"30.3 µM, […]",-20.1%
CC(C)OCCCN(Cc1ccncc1)Cc1cccc(F)c1.Cl,Percent Effect,"30.3 µM, […]",-29.62%
Cc1ccccc1C1(C(=O)NCCN2CCC(C)CC2)CCOCC1,Percent Effect,"30.3 µM, […]",1.423%
COc1ccccc1C1(CNc2snc(Cl)c2C#N)CCOCC1,Percent Effect,"30.3 µM, […]",0.1302%
N#Cc1c(Cl)nsc1NCC1(c2ccccc2)CCC1,Percent Effect,"30.3 µM, […]",100.1%
COc1ccccc1C1(CNc2snc(Cl)c2C#N)CCCC1,Percent Effect,"30.3 µM, […]",35.81%
Cc1cccc(N2CCc3ncc(CNc4ccccn4)n3CC2)n1.O=C(O)C(F)(F)F.O=C(O)C(F)(F)F,Percent Effect,"30.3 µM, […]",-45.99%
Cl.NCC(=O)N1CCCC1c1nccnc1Nc1ncccn1 (centres undefined),Percent Effect,"30.3 µM, […]",-17.2%
C=C(C)CN1CCN(Cc2cnc(-c3ccc(OC)cc3)nc2)CC1.O=C(O)CC(O)(CC(=O)O)C(=O)O,Percent Effect,"30.3 µM, […]",2.32%
Cc1ccc(N[C@@H]2CN(Cc3cc(C)on3)C[C@@H]3CCCO[C@@H]32)nn1.O=C(O)C(F)(F)F.O=C(O)C(F)(F)F,Percent Effect,"30.3 µM, […]",-34.05%
Cc1noc(CNc2c(N3CCCC3)cccc2N2CCCC2)n1,Percent Effect,"30.3 µM, […]",-1.503%
Cc1noc(C)c1CNc1c(N2CCCC2)cccc1N1CCCC1,Percent Effect,"30.3 µM, […]",99.93%
COc1ccccc1N1CCC(NCc2c(C)noc2C)C1 (centres undefined),Percent Effect,"30 µM, 30.03 µM",-20.42%
O=C(NCc1ccco1)[C@@H]1CCO[C@@H]2CCN(C3CCOCC3)C[C@H]21.O=C(O)C(F)(F)F,Percent Effect,"30 µM, 30.03 µM",-32.7%
